The nature of experiment [1]: resazurin metabolic signal in HepG2 cells – cell-based, resazurin fluorescence, 24 h, PK04 Diversity Set, profiling panel (AID 1172). The settings on record: HepG2 viability, higher = more signal.
A short description of experiment [2]: budding yeast growth changes without added modifier – OD600, strain BY4716, 24 h, basal condition, primary screen (AID 1173). The settings on record: S. cerevisiae BY4716 growth, OD600, 24 h; higher = more signal, called active from +8 up or from −8 down.
Experiment [3] can be described thus: viability profiling in MM1S myeloma cells – cell-based, resazurin fluorescence, basal, 24 h, PK04 Diversity Set, profiling panel (AID 1174).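 Further: MM1S multiple myeloma cell line.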 The settings on record: higher = more signal, called active from +8 up or from −8 down.
Experiment [4] addresses Dihydroorotate dehydrogenase (quinone), mitochondrial (Plasmodium falciparum (isolate 3D7)) (UniProt Q08210). Put plainly: inhibition of P. falciparum DHODH – biochemical, C-terminal His tag, absorbance 600 nm, primary screen (AID 1175).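 Further: recombinant parasite enzyme with a five histidine tag at its C terminus.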 The settings on record: PfDHODH enzyme, DCIP absorbance 600 nm; higher = more signal, called active from +8 up or from −8 down.
Experiment [5] is described as follows: inhibition of PAO1 biofilm formation – strain PAO1, LB-PBS medium, absorbance 600 nm, primary screen (AID 1176). To be noted: P. aeruginosa PAO1 growth/biofilm, A600, 12 h; higher = more signal.
The nature of experiment [6]: growth modulation of vineyard yeast isolate – strain RM11-1a, OD600, basal, 24 h, primary screen (AID 1177).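 Further: cultures grown under basal conditions with no added stressor.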 To be noted: S. cerevisiae RM11-1a growth, OD600, 24 h; higher = more signal, called active from +8 up or from −8 down.
The nature of experiment [7]: growth of efflux-deficient E. coli DRC39 – strain DRC39, OD650, 24 h, E. coli filamentation inducers, primary screen (AID 1178).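 Further: growth measured as culture turbidity by optical density at 650 nm.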 The settings on record: E. coli DRC39 acrAB, higher = more signal, called active from +8 up or from −8 down.
A short description of experiment [8]: growth of efflux-deficient E. coli DRC39 – strain DRC39, OD650, 48 h, E. coli filamentation inducers, primary screen (AID 1179).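 Further: screen aims at cell division blockers that make cells filament.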 To be noted: E. coli DRC39 delta-acrAB growth, higher = more signal, called active from +8 up or from −8 down.
Experiment [9] can be described thus: viability profiling in RPMI8226 myeloma cells – cell-based, resazurin fluorescence, basal, 24 h, PK04 Diversity Set, profiling panel (AID 1180).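 Further: RPMI8826 multiple myeloma cell line at 5000 cells per well.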 The settings on record: higher = more signal.
Experiment [10] has as its target E3 ubiquitin-protein ligase XIAP (Homo sapiens) (UniProt P98170). Put plainly: small molecules binding XIAP protein – biophysical, small-molecule microarray, fluorescence 635 nm, primary screen (AID 1181).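 Further: score merges 667 nm emission and signal to noise over triplicate slides.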 To be noted: higher = more signal.
The test system of experiment [11] is XIP peptide (Xip251-270) binding. In words: XIP fragment 251-270 binding compounds – biochemical, small-molecule microarray, fluorescence 635/667 nm, 0.1 µg/mL protein, primary screen (AID 1182). The settings on record: fluorescent protein binding, 635 nm, higher = more signal, called active from +8 up or from −8 down.
The subject of a further experiment is XIP peptide (Xip251-270). In words: compounds binding XIP fragment 251-270 – biochemical, small-molecule microarray, fluorescence 635/667 nm, 0.5 µg/mL protein, primary screen (AID 1183). To be noted: fluorescence 635 nm, higher = more signal.
Experiment [12] in a line: blood-stage malaria parasite viability loss – strain 3D7, DAPI fluorescence, 100 nL, primary screen (AID 1184).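 Further: parasites grown inside human red blood cells in medium with human serum.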 To be noted: P. falciparum 3D7 growth, 3 d, higher = more signal.
Experiment [13] concerns the target Homeobox protein Hox-A13 (Mus musculus) (UniProt Q62424). In words: disruptors of Hoxa13 oligonucleotide interaction – biochemical, fluorescence polarization, labeled oligonucleotide, primary screen (AID 1185). To be noted: Hoxa13:DNA binding, 15 min, higher = more signal, called active from +8 up or from −8 down.
A short description of experiment [14]: blockers of DNA damage checkpoint Chk1 activation – imaging, HeLa, hydroxyurea, phospho-Chk1 antibody, percent positive cells, primary screen (AID 1186). The settings on record: hydroxyurea-induced phospho-Chk1 immunofluorescence imaging, higher = more signal.
Experiment [15] can be described thus: blockers of DNA damage checkpoint Chk1 activation – imaging, HeLa, hydroxyurea, phospho-Chk1 nuclear intensity, primary screen (AID 1187). To be noted: hydroxyurea-induced phospho-Chk1 immunofluorescence imaging, higher = more signal.

SMILES strings stand for the structures. Activity calls are given as the source filed them. Unless noted, how the calls were made is not given here.

Sequence of E3 ubiquitin-protein ligase XIAP (Homo sapiens) (P98170 whole entry, looked up, the tested form may be a part): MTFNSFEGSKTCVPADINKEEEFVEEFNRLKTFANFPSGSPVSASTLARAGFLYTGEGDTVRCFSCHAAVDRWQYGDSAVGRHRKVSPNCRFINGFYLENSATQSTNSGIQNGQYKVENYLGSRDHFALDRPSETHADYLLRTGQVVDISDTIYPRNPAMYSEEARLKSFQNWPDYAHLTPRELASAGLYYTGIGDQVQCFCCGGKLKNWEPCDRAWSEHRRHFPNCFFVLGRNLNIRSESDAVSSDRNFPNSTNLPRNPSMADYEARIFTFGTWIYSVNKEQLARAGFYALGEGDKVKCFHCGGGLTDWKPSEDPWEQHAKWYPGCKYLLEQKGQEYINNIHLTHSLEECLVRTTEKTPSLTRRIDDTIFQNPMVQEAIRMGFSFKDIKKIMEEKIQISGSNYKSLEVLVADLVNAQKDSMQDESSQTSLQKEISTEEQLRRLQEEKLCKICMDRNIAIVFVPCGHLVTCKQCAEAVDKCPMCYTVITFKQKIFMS
Sequence of Homeobox protein Hox-A13 (Mus musculus) (Q62424 whole entry, looked up): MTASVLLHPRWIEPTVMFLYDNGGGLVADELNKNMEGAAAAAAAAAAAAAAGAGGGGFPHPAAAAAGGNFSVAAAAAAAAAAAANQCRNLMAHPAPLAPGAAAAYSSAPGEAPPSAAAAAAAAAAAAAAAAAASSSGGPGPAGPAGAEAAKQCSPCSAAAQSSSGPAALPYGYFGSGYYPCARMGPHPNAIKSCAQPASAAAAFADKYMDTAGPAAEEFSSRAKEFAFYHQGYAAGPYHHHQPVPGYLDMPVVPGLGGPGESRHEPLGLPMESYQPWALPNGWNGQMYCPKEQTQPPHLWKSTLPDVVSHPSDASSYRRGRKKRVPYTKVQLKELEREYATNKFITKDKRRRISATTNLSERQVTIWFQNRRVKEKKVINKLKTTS
Sequence of Dihydroorotate dehydrogenase (quinone), mitochondrial (Plasmodium falciparum (isolate 3D7)) (Q08210 whole entry, looked up): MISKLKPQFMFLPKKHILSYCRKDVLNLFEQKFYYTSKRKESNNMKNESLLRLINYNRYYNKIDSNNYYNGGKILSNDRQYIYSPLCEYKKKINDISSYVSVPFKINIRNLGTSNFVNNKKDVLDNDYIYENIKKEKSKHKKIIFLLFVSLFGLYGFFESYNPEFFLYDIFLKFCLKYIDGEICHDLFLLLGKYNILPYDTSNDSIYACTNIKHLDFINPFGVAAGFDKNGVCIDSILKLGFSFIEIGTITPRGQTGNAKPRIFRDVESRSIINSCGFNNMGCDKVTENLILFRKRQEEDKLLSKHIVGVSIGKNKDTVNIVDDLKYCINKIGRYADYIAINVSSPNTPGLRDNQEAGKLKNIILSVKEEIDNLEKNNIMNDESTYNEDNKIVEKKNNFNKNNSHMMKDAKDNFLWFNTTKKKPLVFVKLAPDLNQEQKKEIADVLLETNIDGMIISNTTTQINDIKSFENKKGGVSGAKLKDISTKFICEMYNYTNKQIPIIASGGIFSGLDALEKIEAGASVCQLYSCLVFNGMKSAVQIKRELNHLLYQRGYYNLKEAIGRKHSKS

As to `COc1ccc([Si](C)(C)[C@@H]2[C@@H](CC(=O)N(CCO)Cc3ccccc3)O[C@]3(C(=O)N(Cc4cccc(N5CCCCC5=O)c4)c4ccccc43)[C@H]2C)cc1`, the z-score in experiment [1] was -0.369; in experiment [2], 0.594 (inactive); in experiment [3], -1.72 (inactive); in experiment [5] it was 1.63 (inactive); in [6], 2.63 (inactive); in experiment [7], 0.899 (inactive). Moreover, the z-score in experiment [8] is 0.246 (inactive); in experiment [9] it was -1.74; in [12], -2.44; in experiment [13] it was -1.13 (inactive); in experiment [14] it was 0.405 (inactive); in [15], 0.797 (inactive). Also, the composite z-score was -1 (inactive) in experiment [4], -0.138 in [10], 0.0247 (inactive) in experiment [11] and 0.709 with XIP peptide (Xip251-270).

Take `C=CCNC(=O)[C@@H]1[C@H]2C(=O)O[C@H](c3ccccc3)[C@H](c3ccccc3)N2[C@H](c2ccccc2OCCO)[C@@]12C(=O)Nc1ccc(C#CCC(C(=O)OC)C(=O)OC)cc12`: the z-score in experiment [1] was -0.679; in [2], 1.59 (inactive); in [3], -8.99 (active); in [5], 2.19 (inactive); in experiment [6], 1.86 (inactive); in experiment [7] it was 0.108 (inactive). Further, the z-score was -0.263 (inactive) in [8]; -7.28 in [9]; -2.1 in [12]; -3.02 (inactive) in experiment [13]; 0.0648 (inactive) in [14]; -0.246 (inactive) in experiment [15]. Moreover, the composite z-score was -25.5 (active) in experiment [4], -0.0062 in [10], 1.56 (inactive) in experiment [11] and 0.343 with XIP peptide (Xip251-270).

For `O=C(NCc1ccc(F)cc1)[C@H]1C[C@H]2C(=O)NCC(=O)N2[C@H]1c1ccc(O)cc1`, the z-score was -1.15 in experiment [1]; 0.407 (inactive) in [2]; 0.0901 (inactive) in experiment [3]; -0.0185 (inactive) in [5]; 1.23 (inactive) in [6]; -0.42 (inactive) in [7]. The z-score in experiment [8] is -0.806 (inactive); in experiment [9] it was 0.18; in [12], -0.16; in experiment [13] it was -1.87 (inactive); in [14] it was -0.339 (inactive); in experiment [15] it was -0.45 (inactive). For the same molecule, the composite z-score is -0.0559 (inactive) in experiment [4], -0.294 in experiment [10], 0.981 (inactive) in experiment [11] and 0.842 in the experiment with XIP peptide (Xip251-270).

For the molecule `CC(C)N1C(=O)c2ccccc2[C@@H](C(=O)NCCN2CCOCC2)[C@@H]1c1ccc(CO)cc1`, the z-score was -0.229 in experiment [1]; 0.525 (inactive) in experiment [2]; -0.401 (inactive) in experiment [3]; 0.429 (inactive) in experiment [5]; 0.985 (inactive) in [6]; 0.0059 (inactive) in [7]. Moreover, the z-score in experiment [8] was -0.434 (inactive); in experiment [9], -0.0956; in [12] it was -0.22; in [13], -4.17 (inactive); in experiment [14], -0.0809 (inactive); in experiment [15], -0.264 (inactive). The composite z-score in [4] was 0.184 (inactive); in [10] it was -0.465; in [11], 0.122 (inactive); in the experiment with XIP peptide (Xip251-270) it was 0.0961.

`CCCC[C@@H](O)C1=C(COc2ccccc2)C[C@H]2C(=O)N(Cc3ccccc3)C(=O)[C@H]2[C@H]1CO`: the z-score is -0.78 in experiment [1]; -1.66 (inactive) in experiment [2]; -0.857 (inactive) in experiment [3]; -0.508 (inactive) in experiment [5]; 0.743 (inactive) in experiment [6]; -0.0552 (inactive) in experiment [7]. Moreover, the z-score in experiment [8] is 0.218 (inactive); in [9], -0.301; in experiment [12] it was 0.131; in experiment [13], -7.37 (inactive); in experiment [14] it was -0.782 (inactive); in experiment [15] it was -0.513 (inactive). Moreover, the composite z-score in experiment [4] is -4.48 (inactive); in [10], -0.0118; in experiment [11], -0.243 (inactive); in the experiment with XIP peptide (Xip251-270), 0.374.

As for `CCOC(=O)C[C@H]1[C@H](OC(=O)c2cc3ccccc3oc2=O)[C@@H](NC(=O)c2ccccc2)c2cc(OCCCO)ccc2N1C(=O)c1ccccc1`, the z-score in experiment [1] was -1.3; in experiment [2] it was -1.89 (inactive); in experiment [3] it was 0.741 (inactive); in [5], -1.02 (inactive); in experiment [6], -0.0038 (inactive); in experiment [7], -0.397 (inactive). For the same molecule, the z-score is -0.869 (inactive) in [8]; -0.171 in experiment [9]; -1.66 in [12]; -1.56 (inactive) in [13]; 0.171 (inactive) in experiment [14]; -0.0272 (inactive) in experiment [15]. The composite z-score in experiment [4] is -3.31 (inactive); in [10] it was -0.0559; in experiment [11], -0.0879 (inactive); in the experiment on XIP peptide (Xip251-270) it was 0.283.

Take `C=C(/C(=C/C[C@H](OC(=O)c1ccncc1)c1ccc(CO)o1)c1cnc2ccccc2c1)C(C)C`: the z-score in experiment [1] is -0.0499; in experiment [2], -1.2 (inactive); in experiment [3], -0.0537 (inactive); in experiment [5], 1.16 (inactive); in experiment [6], 0.481 (inactive); in experiment [7], 0.586 (inactive). The z-score is 0.0868 (inactive) in experiment [8]; 0.601 in experiment [9]; -0.137 in experiment [12]; -5.42 (inactive) in [13]; -0.282 (inactive) in experiment [14]; -0.39 (inactive) in [15]. The composite z-score in experiment [4] is -7.44 (inactive); in experiment [10] it was -0.0749; in experiment [11], 0.276 (inactive); in the experiment on XIP peptide (Xip251-270), 0.647.

In the case of `COc1ccc(CCNC(=O)[C@@]2(c3ccc([N+](=O)[O-])cc3)CC(=O)N(C3CCCCC3)[C@@H]2c2ccc(CO)cc2)cc1`, the z-score was 0.159 in experiment [1]; -0.0229 (inactive) in [2]; -0.881 (inactive) in experiment [3]; -0.342 (inactive) in experiment [5]; 1.14 (inactive) in experiment [6]; 0.914 (inactive) in [7]. Besides, the z-score in [8] was 0.686 (inactive); in [9] it was 0.556; in experiment [12], -0.171; in [13], -4.2 (inactive); in experiment [14], -0.192 (inactive); in [15], 0.0527 (inactive). Also, the composite z-score in [4] is 0.395 (inactive); in experiment [10], -0.0333; in experiment [11], 1.48 (inactive); in the experiment on XIP peptide (Xip251-270), 0.662.

Take `COc1ccc([Si](C)(C)[C@@H]2[C@@H](CCO)O[C@]3(C(=O)N(Cc4ccccc4)c4ccc(N5C(=O)c6cccc7cccc5c67)cc43)[C@H]2C)cc1`: the z-score in experiment [1] was -0.0019; in [2], 0.282 (inactive); in [3], 0.274 (inactive); in experiment [5], 2.24 (inactive); in experiment [6] it was 4.59 (inactive); in experiment [7] it was 2.16 (inactive). The z-score in experiment [8] is 1.45 (inactive); in experiment [9], -0.298; in experiment [12], -2.76; in [13] it was -0.268 (inactive); in [14], -0.991 (inactive); in experiment [15] it was -0.379 (inactive). The composite z-score in experiment [4] is -0.488 (inactive); in experiment [10], -0.152; in experiment [11] it was 0.533 (inactive); in the experiment on XIP peptide (Xip251-270) it was 0.541.

In the case of `C=C(COC)/C(=C/C[C@H](OC(=O)c1ccncc1)c1ccc(CO)o1)c1cnc2ccccc2c1`, the z-score in experiment [1] was -0.338; in experiment [2], 0.107 (inactive); in [3], -0.117 (inactive); in [5], 0.449 (inactive); in experiment [6] it was 0.158 (inactive); in [7] it was -0.305 (inactive). Besides, the z-score in experiment [8] was -0.343 (inactive); in experiment [9] it was 0.0987; in experiment [12] it was 0.834; in experiment [13], -5.63 (inactive); in experiment [14], -0.429 (inactive); in [15], -0.442 (inactive). For the same molecule, the composite z-score was -7.5 (inactive) in experiment [4], -0.121 in experiment [10], 1.02 (inactive) in experiment [11] and 0.447 in the experiment with XIP peptide (Xip251-270).

The values above are taken from PubChem BioAssay.
